Reference: PubChem BioAssay (NCATS)
Inconclusive results are not listed. Activity calls are given as the source filed them. The call rests on the fitted dose curve; in most records, active means well fitted cell-killing curve with a large enough effect; inconclusive means small, poorly fitted or top-dose-only effect, or effect the other way; inactive means flat fitted curve, though single readings scatter.

How the values were obtained:
Experiment in all cases: Primary qHTS to identify gynecologic anti-cancer compounds using libraries of approved drugs and bioactive compounds (AID 1345084); further: nearly all actives have a fitted effect of over 55% in size
[1] = system: C33A; conditions: Gynecologic cancer cell panel viability, ATPlite luminescence, 48 h; series mostly up to 57.5 µM
Procedure, shortened: (§1)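 Cell viability after 48 h drug treatment, ATPlite luminescence readout; five doses.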

[2] = system: CAOV3; conditions: Gynecologic cancer cell panel viability, ATPlite luminescence, 48 h; series mostly up to 57.5 µM
Procedure, shortened: as §1

[3] = system: CASKI; conditions: Gynecologic cancer cell panel viability, ATPlite luminescence, 48 h; series mostly up to 57.5 µM
Procedure, shortened: as §1

[4] = system: Es-2; conditions: Gynecologic cancer cell panel viability, ATPlite luminescence, 48 h; series mostly up to 57.5 µM
Procedure, shortened: as §1

[5] = system: HeLa; conditions: Gynecologic cancer cell panel viability, ATPlite luminescence, 48 h; series mostly up to 57.5 µM
Procedure, shortened: as §1

[6] = system: Hek293T; conditions: Gynecologic cancer cell panel viability, ATPlite luminescence, 48 h, control line for the selectivity index; series mostly up to 57.5 µM
Procedure, shortened: as §1

[7] = system: JEG-3; conditions: Gynecologic cancer cell panel viability, ATPlite luminescence, 48 h; series mostly up to 57.5 µM
Procedure, shortened: as §1

[8] = system: OV90; conditions: Gynecologic cancer cell panel viability, ATPlite luminescence, 48 h; series mostly up to 57.5 µM
Procedure, shortened: as §1

[9] = system: PA-1; conditions: Gynecologic cancer cell panel viability, ATPlite luminescence, 48 h; series mostly up to 57.5 µM
Procedure, shortened: as §1

[10] = system: SKOV3; conditions: Gynecologic cancer cell panel viability, ATPlite luminescence, 48 h; series mostly up to 57.5 µM
Procedure, shortened: as §1

[11] = system: Tov-21-G; conditions: Gynecologic cancer cell panel viability, ATPlite luminescence, 48 h; series mostly up to 57.5 µM
Procedure, shortened: as §1

[12] = system: Tov112D; conditions: Gynecologic cancer cell panel viability, ATPlite luminescence, 48 h; series mostly up to 57.5 µM
Procedure, shortened: as §1
On the % scale 0 is the no-effect control and ±100 the full control effect.

C[C@@H]1CC[C@]2(C(=O)O[C@@H]3O[C@H](CO[C@@H]4O[C@H](CO)[C@@H](O[C@@H]5O[C@@H](C)[C@H](O)[C@@H](O)[C@H]5O)[C@H](O)[C@H]4O)[C@@H](O)[C@H](O)[C@H]3O)CC[C@]3(C)C(=CCC4[C@@]5(C)C[C@@H](O)[C@H](O)[C@@](C)(CO)C5CC[C@]43C)C2[C@H]1C (stereo partly drawn)
inactive: activity change, negative = cytotoxicity [1] -0.2% [at 11.6 µM] | activity change, negative = cytotoxicity [2] -4.15% [at 11.6 µM] | activity change, negative = cytotoxicity [3] 20.3% [at 11.6 µM] | activity change, negative = cytotoxicity [4] -3.91% [at 11.6 µM] | activity change, negative = cytotoxicity [5] 11% [at 11.6 µM] | activity change, negative = cytotoxicity [6] -0.706% [at 11.6 µM] | activity change, negative = cytotoxicity [7] 0.915% [at 11.6 µM] | activity change, negative = cytotoxicity [8] -1.43% [at 11.6 µM] | activity change, negative = cytotoxicity [9] 6.43% [at 11.6 µM] | activity change, negative = cytotoxicity [10] 21.1% [at 11.6 µM] | activity change, negative = cytotoxicity [11] 3.06% [at 11.6 µM] | activity change, negative = cytotoxicity [12] 3.29% [at 11.6 µM]

CC(=O)O[C@H]1C[C@@H](O)C(C)(C)C2C[C@@H](OC(C)=O)[C@]3(C)C(CC[C@@]4(C)[C@H](c5ccoc5)OC(=O)[C@H]5O[C@]543)[C@]21C (stereo partly drawn)
inactive: Potency [1] | Potency [2] | outcome [3] | Potency [4] | Potency [5] | Potency [6] | Potency [7] | Potency [8] | Potency [9] | Potency [10] | Potency [11] | Potency [12]

C[C@@H]1O[C@@H](OC[C@H]2O[C@@H](OCc3ccccc3)[C@H](O)[C@@H](O)[C@@H]2O)[C@H](O)[C@H](O)[C@H]1O
inactive: Potency [1] | Potency [2] | outcome [3] | Potency [4] | Potency [5] | Potency [6] | Potency [7] | Potency [8] | Potency [9] | Potency [10] | Potency [11] | Potency [12]

O=C(Cc1ccccc1)OC[C@H]1O[C@H](O[C@H]2O[C@H](CO)[C@@H](O)[C@H](O)[C@H]2O)[C@H](O)[C@@H](O)[C@@H]1O
inactive: Potency [1] | Potency [2] | outcome [3] | Potency [4] | Potency [5] | Potency [6] | Potency [7] | Potency [8] | Potency [9] | Potency [10] | Potency [11] | Potency [12]

O=C(Nc1ccn(Cc2c(F)cccc2C(F)(F)F)n1)c1c(F)cccc1F
inactive: activity change, negative = cytotoxicity [1] 3.35% [at 11.6 µM] | activity change, negative = cytotoxicity [2] 17% [at 11.6 µM] | activity change, negative = cytotoxicity [3] 7.64% [at 11.6 µM] | activity change, negative = cytotoxicity [4] 0.101% [at 11.6 µM] | activity change, negative = cytotoxicity [5] 13% [at 11.6 µM] | activity change, negative = cytotoxicity [6] -2.96% [at 11.6 µM] | activity change, negative = cytotoxicity [7] 9.68% [at 11.6 µM] | activity change, negative = cytotoxicity [8] 0.656% [at 11.6 µM] | activity change, negative = cytotoxicity [9] 10.8% [at 11.6 µM] | activity change, negative = cytotoxicity [10] 9.68% [at 11.6 µM] | activity change, negative = cytotoxicity [11] 10.6% [at 11.6 µM] | activity change, negative = cytotoxicity [12] 3.93% [at 11.6 µM]

CC(NC(=O)c1ccccc1N)C(=O)O (stereo not drawn)
inactive: Potency [1] | Potency [2] | outcome [3] | Potency [4] | Potency [5] | Potency [6] | Potency [7] | Potency [8] | Potency [9] | Potency [10] | Potency [11] | Potency [12]

CC1(C(=O)O)CCCC2(C)C3CC4C5CC3(CCC12)CC45C (stereo not drawn)
inactive: Potency [1] | Potency [2] | outcome [3] | Potency [4] | Potency [5] | Potency [6] | Potency [7] | Potency [8] | Potency [9] | Potency [10] | Potency [11] | Potency [12]

C=C1CC2C(C)(CCC(=O)O)C(C(C)(C)O)CCC2(C)C2(C(=O)OC)C(=O)C(C)(O)C(=O)C12C (stereo not drawn)
inactive: Potency [1] | Potency [2] | outcome [3] | Potency [4] | Potency [5] | Potency [6] | Potency [7] | Potency [8] | Potency [9] | Potency [10] | Potency [11] | Potency [12]

CC1CC(=O)C2=C(O1)OC1(C)CCC3C(C)(C)C4OC4C(=O)C3(C)C1C2 (stereo not drawn)
inactive: Potency [1] | Potency [2] | outcome [3] | Potency [4] | Potency [5] | Potency [6] | Potency [7] | Potency [8] | Potency [9] | Potency [10] | Potency [11] | Potency [12]

C=C1C(O)C(O)C2(CC3C(C)=CCC4C(C)(C(=O)O)CCCC34C)OC2C1O (stereo not drawn)
inactive: Potency [1] | Potency [2] | outcome [3] | Potency [4] | Potency [5] | Potency [6] | Potency [7] | Potency [8] | Potency [9] | Potency [10] | Potency [11] | Potency [12]

CC1(C)CC=C(C#Cc2ccccc2)c2cc(/C=C/c3ccc(C(=O)O)cc3)ccc21
inactive: Potency [1] | Potency [2] | outcome [3] | Potency [4] | Potency [5] | Potency [6] | Potency [7] | Potency [8] | Potency [9] | Potency [10] | Potency [11] | Potency [12]

C/C(=C/CO)CC[C@H]1[C@]2(C)C[C@H](O)CC(C)(C)[C@H]2CC[C@]1(C)O
inactive: Potency [1] | Potency [2] | outcome [3] | Potency [4] | Potency [5] | Potency [6] | Potency [7] | Potency [8] | Potency [9] | Potency [10] | Potency [11] | Potency [12]

COCC1OC(OC(C)(C)C2CCC3(C)C=C(C4CCC5C4(C)CC(O)C4OC(C(C)(C)O)CCC45C)CCC3O2)C(NC(C)=O)C(O)C1O (stereo not drawn)
inactive: Potency [1] | Potency [2] | outcome [3] | Potency [4] | Potency [5] | Potency [6] | Potency [7] | Potency [8] | Potency [9] | Potency [10] | Potency [11] | Potency [12]

CC(=O)OCC1OC(OC2COC(OC3COC(OC4C(OC5C(CO)OC(OC6CCC7(C)C(CCC8(C)C7CC=C7C9CC(C)(C)CCC9(C(=O)OC9OC(CO)C(O)C(O)C9OC9OCC(OC%10OCC(O)(CO)C%10O)C(O)C9O)C(O)CC78C)C6(C)C)C(O)C5O)OCC(O)C4O)C(O)C3O)C(O)C2O)C(OC(=O)/C=C/c2ccccc2)C(O)C1OC(C)=O (stereo not drawn)
inactive: activity change, negative = cytotoxicity [1] 6.07% [at 6.55 µM] | activity change, negative = cytotoxicity [2] -0.975% [at 6.55 µM] | activity change, negative = cytotoxicity [3] 5.64% [at 6.55 µM] | activity change, negative = cytotoxicity [4] -4.41% [at 6.55 µM] | activity change, negative = cytotoxicity [5] 6.46% [at 6.55 µM] | activity change, negative = cytotoxicity [6] 3.2% [at 6.55 µM] | activity change, negative = cytotoxicity [7] -2.72% [at 6.55 µM] | activity change, negative = cytotoxicity [8] -0.455% [at 6.55 µM] | activity change, negative = cytotoxicity [9] -23.4% [at 6.55 µM] | activity change, negative = cytotoxicity [10] 14.7% [at 6.55 µM] | activity change, negative = cytotoxicity [11] -3.47% [at 6.55 µM] | activity change, negative = cytotoxicity [12] 9.27% [at 6.55 µM]
